High-throughput results: PubChem, National Center for Advancing Translational Sciences (NCATS)
Sampled rows, rich in hits. Any-hit rate of the full collection: about 11%.
HEK cytotox – HEK 293 cell cytotoxicity | AID 1345083 | 6.6% of 94,000 active | Potency, µM (titrated, usually from 115 µM), without a hit: at the highest dose activity change, negative = cytotoxicity, most hits filed as inhibitors | HEK 293 viability, ATP luminescence (CellTiter-Glo), 48-72 h; further: nearly all actives have a fitted effect of over 60% in size
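Pintool-delivered compounds were incubated with HEK 293 cells (250 cells/well) at 37 degree Celsius for 48 or 72 hr. ATP-dependent luminescence (CellTiter-Glo) then reported remaining viable cells.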
3T3 cytotox – kills NIH 3T3 cells; AID 1345082; 4.3% of 94,000 active; NIH 3T3 viability, CellTiter-Glo ATP luminescence, 48-72 h; Potency, µM (titrated, usually from 96.7 µM), inactives show at the highest dose activity change, negative = cytotoxicity, most hits filed as inhibitors; further: nearly all actives have a fitted effect of over 55% in size
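Cytotoxicity is measured as loss of cellular ATP: NIH 3T3 cells (400/well) are exposed to compound for 48 or 72 hr at 37 °C, then CellTiter-Glo luminescence is imaged after 10 min at room temperature.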
NPR1 antag – human Npr1 receptor antagonism; P16066; HEK293 hNpr1 GloSensor cGMP, ANP-stimulated luminescence; Potency, µM (highest dose often 46.3 µM), for inactives: at the top dose activity change, negative = inhibition, hits mostly inhibitors; 1.6% of 76,000 active; calls by dose curve; further: nearly all actives have a fitted effect of over 60% in size
Target sequence (P16066 whole entry, looked up): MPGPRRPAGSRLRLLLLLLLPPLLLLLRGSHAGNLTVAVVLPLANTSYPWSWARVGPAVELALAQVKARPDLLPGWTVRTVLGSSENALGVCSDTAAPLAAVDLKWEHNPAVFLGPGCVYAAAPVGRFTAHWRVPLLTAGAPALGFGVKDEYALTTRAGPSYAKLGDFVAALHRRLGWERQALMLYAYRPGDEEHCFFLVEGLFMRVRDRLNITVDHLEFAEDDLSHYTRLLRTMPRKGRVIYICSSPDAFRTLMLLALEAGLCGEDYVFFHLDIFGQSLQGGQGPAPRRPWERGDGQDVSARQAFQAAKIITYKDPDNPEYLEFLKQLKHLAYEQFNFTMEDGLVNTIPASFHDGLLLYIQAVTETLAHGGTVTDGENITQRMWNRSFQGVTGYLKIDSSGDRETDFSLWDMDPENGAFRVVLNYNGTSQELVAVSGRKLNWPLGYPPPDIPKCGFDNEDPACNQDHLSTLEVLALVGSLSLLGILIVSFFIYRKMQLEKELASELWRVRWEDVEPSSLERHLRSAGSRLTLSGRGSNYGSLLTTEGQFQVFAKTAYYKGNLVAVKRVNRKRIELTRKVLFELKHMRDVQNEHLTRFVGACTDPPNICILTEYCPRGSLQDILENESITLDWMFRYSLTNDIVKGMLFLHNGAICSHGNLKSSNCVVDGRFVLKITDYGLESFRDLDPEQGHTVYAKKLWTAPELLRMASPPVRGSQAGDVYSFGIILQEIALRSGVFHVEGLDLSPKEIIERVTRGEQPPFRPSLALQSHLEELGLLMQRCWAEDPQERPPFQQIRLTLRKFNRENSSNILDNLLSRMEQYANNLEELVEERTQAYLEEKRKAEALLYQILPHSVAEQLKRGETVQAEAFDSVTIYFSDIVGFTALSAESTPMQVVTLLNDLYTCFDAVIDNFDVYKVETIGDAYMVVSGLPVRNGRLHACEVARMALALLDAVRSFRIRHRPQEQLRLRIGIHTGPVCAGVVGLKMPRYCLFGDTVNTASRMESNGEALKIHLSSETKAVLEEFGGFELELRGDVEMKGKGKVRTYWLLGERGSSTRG
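HEK293 cells stably expressing human Npr1 and cGMP GloSensor pGS-40F, loaded 2 h with 2% GloSensor reagent, given compound 30 min at room temperature. Luminescence read before and 20 min after 0.1 nM hNppA.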
Luciferase inh – Photinus pyralis luciferase inhibition; P08659; AID 1347043; purified P. pyralis luciferase, luminescence, biochemical; 2.5% of 76,000 active; Potency, µM (doses to about 115 µM), actives largely listed as inhibitors; further: nearly all actives have a fitted effect of over 65% in size
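FLuc 10nM, D-luciferin 10uM, ATP 10uM, Mg acetate 10mM, Tris acetate pH 7.5, Tween/BSA; cpd qHTS; enzyme added last; CCD luminescence.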
The depositor's hits bear a star; i = inactive; ? = inconclusive; . = not tested or not shown; ! = not confirmed by another sample; [ ] = remark or other dose. Unless noted, the call rests on the fitted dose curve; in most records, active means well fitted curve in the direction sought with a large enough effect; inconclusive means small, poorly fitted or top-dose-only effect, or another doubt; inactive means no such curve, though single readings can be large; an effect the other way counts as inactive or inconclusive. On the % scale 0 is the no-effect control and ±100 the full control effect; potency means the concentration at half of the fitted maximal effect.

SMILES	HEK cytotox	3T3 cytotox	NPR1 antag	Luciferase inh
O=C(c1ccc(F)cc1)N1CCCC2(CNc3ncccc3[S+](=O)([O-])N2)C1 (configuration not stated)	3.7%	i	.	.
c1ccc2cc(-c3noc([C@@H]4Cc5nc[nH]c5CN4CC4CCCCC4)n3)ccc2c1	70.8µM*	50.1µM*	-16.8%[70.6 µM]	?
Cc1ccc(C2NC(=O)N(CC(=O)Nc3ccccc3)C3=C2C(=O)OC3)cc1 (configuration not stated)	?	?	-8.6%	i
COc1ccc(Cl)cc1-c1ccc2c(c1)C(=O)N1C[C@H](O)C[C@H]1C(=O)N2	?	?	2.7%[70.6 µM]	i
C=CCNC(=O)[C@@H]1Cc2cn(CC#CC)c3cccc(c23)[C@H](CC(C)C)N1	?	?	-0.4%[70.6 µM]	i
NC(=O)Cc1c[nH]c2ncc(-c3cccc(C(F)(F)F)c3)cc12	?	31.6µM*	-27.2%[70.6 µM]	i
COc1cc2c(cc1OC)C(CNC(=O)c1ccc(C)cc1)N(C(=O)NC(C)C)CC2 (configuration not stated)	39.8µM*	-2.9%	-1.4%	i
Cn1c(CN2CC[C@H](c3nc4ccccc4[nH]3)C2)nc2ccccc21	44.7µM*	?	-14.6%[70.6 µM]	i
CCOc1ccccc1NC(=O)Nc1cccc(-c2ccc(N3CCCC3)nn2)c1	-22.1%	-25.1%	-23.6%	6.31µM*
CCCc1noc(-c2cn(C3CCN(C(=O)c4ccc(OC)c(F)c4)CC3)nn2)n1	-21.7%	-29.2%	-18.9%	i
CCOCCNC(=O)CNC(=O)c1ccc(-c2cnc3ccccc3c2)cc1	?	-19.9%	.	.
COc1ccccc1-c1ccc(CN2CCCCC2C(=O)NCc2ccccc2)cc1 (configuration not stated)	31.6µM*	?	.	.
COc1ccc(-c2ccc3nc(-c4ccc(C)c(F)c4)oc3c2)c(OC)c1OC	-2.5%	-9.9%	-1.3%	?
Cc1ccc([S+](=O)([O-])N2CCC(N3C(=O)c4c(c(C)nn4-c4ccccc4)C3C(C)C)C2)cc1 (configuration not stated)	?	-26.6%	.	.
CCOC(=O)C[C@@H]1C[C@@H](C(C)C)[C@H](CNS(=O)(=O)c2ccc(OC)cc2)C=C1C	39.8µM*	?	-15.6%[70.6 µM]	i
CCOc1ccccc1CN1CCC2(CCN(C(=O)C(C)(C)C)CC2)Oc2ccccc21	39.8µM*	31.6µM*	4.6%	i
Cc1ccc([S+](=O)([O-])N2CCCC(C(=O)N3CCC(c4ccccc4)CC3)C2)cc1 (configuration not stated)	-23.3%	-25.1%	.	.
O=C(c1ccoc1)N1CCc2onc(C(c3ccccc3)c3ccccc3)c2C1	?	?	-23.1%	?
COC(=O)CNC(=O)[C@@H]1CCCN1c1nccc(Nc2ccccc2OC)n1	-22.9%	-30.0%	.	.
Cc1ccc(-c2cccc(CN3CCCC3C(=O)NCc3cccc(Cl)c3)c2)cc1Cl (configuration not stated)	39.8µM*	35.5µM*	.	.
Cc1nn(-c2cccc(Br)c2)c(C)c1[C@@H]1C=C[C@@H](NC(=O)c2cccs2)C1	?	?	-1.2%	?
Cc1ccc(C(=O)NC2CCCN(Cc3cccc(-c4ccc(C)c(Cl)c4)c3)C2)cc1 (configuration not stated)	i	0.3%	.	.
C[C@@]12CO[C@@H](COc3ccccc3)O[C@@H]1CC[C@]1(C)C2CC[C@@H](O)[C@H]1CC(=O)NCc1cc(F)cc(F)c1 (some centres not stated)	28.2µM*	?	?	i
COc1ccc(-c2cnc(Nc3ccc(CN4CCN(C)CC4)cc3)c3c2CCO3)cn1	?	28.2µM*	-15.4%[70.6 µM]	?
COc1ccc(-c2ccccc2C(=O)NC2CCc3ccccc32)nn1 (configuration not stated)	1.4%	0.2%	.	.
SMILES	HEK cytotox	3T3 cytotox	NPR1 antag	Luciferase inh
CCCOc1ccccc1C(C)Nc1nc(-c2cccnc2)nc2c1CNC2 (configuration not stated)	79.4µM*	?	-29.0%	i
COc1ccc(OCc2nc3c(n2Cc2ccccc2)C(=O)N(CC2CC2)CCN3)cc1OC	?	?	-4.5%	i
Nc1ccccc1CN1CCCC2(Cc3ccccc3CNC2=O)C1 (configuration not stated)	?	-18.3%	.	.
CC1=C[C@@H](CC#N)[C@H](C(C)C)C[C@H]1CC(=O)N1CCC(C)CC1	70.8µM*	?	-14.2%[70.6 µM]	i
COc1cccc(-c2noc(Nc3cc(C)cc(C)c3)n2)c1OC	?	?	-19.3%	20µM*
Cc1ccc(-c2cc3c(=O)n(CCNC(=O)Cc4cccc(F)c4)ccn3n2)cc1C	-17.7%	?	?	3.55µM*
O=C(C1CCCC1)N1CCC2(CC1)CC(c1cccc(C(F)(F)F)c1)=NO2	44.7µM*	?	.	.
COCC(=O)N[C@@H]1CN(Cc2ccc(C)cc2C)C[C@H]1CO	i	i	-1.6%	i
O=C(Nc1ccccc1)O[C@@H]1CO[C@H]2[C@@H]1OC[C@@H]2n1nnnc1-c1ccc2c(c1)OCCO2	-13.4%	-26.2%	-12.6%	44.7µM*
O=C(Nc1ccc(Cl)cc1)N1CCC(C(=O)N2CCC(N3CCOC3=O)CC2)CC1	-6.2%	-24.0%	.	.
Cc1ccsc1-c1nc(C2CC(=O)N(C3CCCCC3)C2)no1 (configuration not stated)	79.4µM*	-25.4%	-1.8%	i
Cc1cnc(CN(C)Cc2cn(-c3ccccc3)nn2)[nH]1	-8.8%	-6.1%	0.5%	i
Cc1nn(-c2ccccc2)c2c1C(C)N(CC1CN([S+](=O)([O-])c3ccccc3)C1)C2=O (configuration not stated)	-31.1%	-33.4%	.	.
Cc1nc2c(c(-c3ccc(O)cc3)n1)CN(C(=O)c1cccc(Cl)c1)CC2	?	-26.5%	-3.7%	i
CCCNC(=O)N1CC(Oc2ccc(-c3nc(-c4ccccc4)no3)cc2)C1	-50.7%	-41.1%	0.398µM*	?
O=C(CCC1CCCN(S(=O)(=O)c2ccccc2F)C1)NC1CCCCC1 (configuration not stated)	31.6µM*	-25.2%	?	i
COCCN1Cc2ccc(NCc3ccccc3)nc2C(C)(C(=O)N(C)CCOC)C1 (configuration not stated)	?	?	1.6%[70.6 µM]	i
CCN1CCN(C(=O)c2nc3sccn3c2-c2ccc(OC)cc2)CC1	2.5%	-2.6%	.	.
Fc1ccccc1CN1CCC[C@H]1c1nc(-c2ccnc(N3CCOCC3)c2)no1	89.1µM*	?	-24.4%[70.6 µM]	i
O=C(Cc1ccccc1)N1CCCN(c2cc(-c3ccc(Cl)cc3)[nH]n2)CC1	39.8µM*	?	?	i
O=c1cc(-c2ccncc2)oc2c(-c3ccccc3F)nccc12	?	?	12.4%[70.6 µM]	i
CNC(=O)c1cc(C)nc2onc(C3CCCN(C(=O)c4ccc(Cl)cc4)C3)c12 (configuration not stated)	?	-22.9%	.	.
O=C(N[C@@H]1CCNC[C@H]1O)c1cccc(-c2ccc(OC(F)(F)F)cc2)c1	?	17.8µM*	2.9%	i
CSCCNC(=O)c1cc(Br)cn2ccnc12	-24.5%[172 µM]	-13.1%[138 µM]	10.5%[70.6 µM]	44.7µM*!
